Data on 7 molecules can be found in PubChem BioAssay (NCATS).

The target of assay [1] is Lysosomal acid glucosylceramidase (Homo sapiens) (UniProt P04062). The experiment in a line: Glucocerebrosidase-p2 (AID 348; in the data active = potency below about 10 µM; note: potency is the fitted concentration of half-maximal effect). Particulars: purified GBA, blue fluorogenic substrate, 40 min. The method, boiled down:
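Compounds titrated from 0.6 nM upwards against 0.2 nM enzyme in pH 5.9 citric acid/KH2PO4, taurocholate, tween-20; blue fluorogenic substrate 80 uM, 40 min room temperature, stopped and read Ex 365/Em 440 for AC50.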

Assay [2] can be described thus: AP1 Signaling Pathway (AID 357).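 Note: ME-180 reporter cells stimulated with EGF at its EC50 level; % is set by controls: 0 for no effect and ±100 for the full control effect.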 The settings on record: ME-180 AP-1-bla reporter, EGF-induced, beta-lactamase ratio, 5 h; at 7.69 µM (top of the series) unless noted. Summed up: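 Titration-series screen for positive or negative modulators of EC50 EGF-induced signaling in ME-180 cells carrying an AP-1-driven beta-lactamase reporter. After 5 hours at 37 degrees Celsius, CCF4 460nm/530nm emission ratio gave %Activity; AC50 values derived.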

The target in assay [3] is Cytochrome P450 1A2 (Homo sapiens) (UniProt P05177). The experiment in a line: p450-cyp1a2 (AID 410; calls by dose curve; note: potency is the fitted concentration of half-maximal effect;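 for activity change, negative = inhibition: -100% = full effect of reference inhibitor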). The settings on record: recombinant CYP1A2, luciferin-ME demethylation, luminescence; series mostly up to 57 µM. Summed up:
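Inhibition was calculated relative to 57 uM furafylline (full inhibition). The reaction used human CYP1A2 at 20nM with Luciferin-ME at its Km, 100uM, driven by an NADPH-regenerating system for 60 min at room temperature.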

Assay [4] is described as follows: NFAT Signaling Pathway (AID 444).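 Note: carbachol stimulus at about its EC50 of 1 µM final; % is set by controls: 0 for no effect and ±100 for the full control effect.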 Particulars: Jurkat NFAT-bla M1, carbachol, beta-lactamase ratio, 5 h; at 7.69 µM (top of the series) unless noted. Summed up: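 Jurkat cells with NFAT-driven β-lactamase reporter and co-expressed M1 receptor, stimulated with carbachol (final 1 uM, ~EC50), compound titration, 5 h at 37 °C. CCF4 loaded 1 h at RT; 460/530 nm ratio gave %activity and AC50.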

Assay [5] is described as follows: Stat Signaling Pathway (AID 446).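 Note: ME-180 cervical cancer cells given 40 pM IL-6 alongside compound; SIE-controlled beta-lactamase reporter measured as 460/530 nm FRET emission ratio; % is set by controls: 0 for no effect and ±100 for the full control effect.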 Particulars: ME-180 (cervical carcinoma) SIE beta-lactamase reporter, IL-6 stimulated, 5 h; at 7.69 µM (top of the series) unless noted. The method, boiled down:
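ME-180 SIE-bla cells; overnight plating; cpd + IL-6 40 pM, 5 h, 37 C; LiveBLAzer 2.5 h RT; 460/530 nm emission ratio. Normalized to 300 pM IL-6 and 125 nM JAK inhibitor controls.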

Assay [6] concerns the target Glucocorticoid receptor (Homo sapiens) (UniProt P04150). The experiment in a line: GR-EFC Redistribution (AID 451; calls by dose curve; note: potency is the fitted concentration of half-maximal effect). Particulars: CHO-K1 GR-EFC translocation, beta-gal luminescence, 2 h. Summed up:
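CHO-K1 cells expressing nuclear EA and GR-ED fragments of b-gal; compounds titrated up to 46 uM final, 2 h at 37 C. GR nuclear translocation read as complemented b-gal luminescence after 1 h RT detection.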

Assay [7] addresses Mitogen-activated protein kinase 10 (Mus musculus) (UniProt Q61831). The experiment in a line: JNK3 AlphaScreen Assay (AID 530).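 Note: kinase came from lysate of stimulated human HepG2 cells; signal reports phosphorylation of biotinylated GST-cJun 1-79 at Ser73 with 10 µM ATP; % is set by controls: 0 for no effect and ±100 for the full control effect.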 Particulars: JNK3 lysate, c-Jun phosphorylation; series mostly up to 57.1 µM. The method, boiled down: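 qHTS format: compounds tested as titrations against IL-1beta/TNF-alpha-activated HepG2 lysate JNK3 with biotin-GST-cJun substrate and 10 uM ATP at room temperature. Loss of anti-phospho-cJun AlphaScreen signal indicates inhibition.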
On the technique in general: Bead proximity is the source of the signal in Alpha formats.

In assay [8] the target is 3',5'-cyclic-AMP phosphodiesterase 4B (Homo sapiens) (UniProt Q07343). The experiment in a line: qHTS Assay for Inhibitors of PDE-IV (AID 607; active = well fitted activation curve with a large enough effect in the main read-out, with a control signal flat, not every such curve was filed as active; note: % of control where 0% means no effect). Particulars: HEK293 ACTOne CNG channel cells, membrane potential fluorescence; series mostly up to 22.9 µM. The method, boiled down: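 ACTOne HEK293 cells carry a modified cAMP-gated CNG channel and express endogenous PDE4; plated 1000 cells/well, compounds up to 22.9 uM final. Membrane-potential dye fluorescence (ex 535/em 590) was read; parental cells received 10 uM forskolin + 100 uM RO 20-1724.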

Assay [9] can be described thus: qHTS Assay for Lipid Storage Modulators (AID 1519; calls by dose curve). The settings on record: Drosophila S3 cells, BODIPY lipid droplet/cell ratio, laser cytometry, cells loaded with oleic acid; for activity change, negative = inhibition: at 57.5 µM (top of the series). The method, boiled down: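 Cells seeded at 5,000 per well were treated with compounds over a concentration series and loaded with oleic acid (400 uM, as added). Lipid droplet fluorescence (488 nm excitation, 500-530 nm channel) was read by laser-scanning cytometry and normalized to 20 uM Triacsin C.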

Assay [10] in a line: Primary qHTS for small molecule stabilizers of the endoplasmic reticulum resident proteome: Secreted ER Calcium Modulated Protein (SERCaMP) assay (AID 1508630; active = well fitted inhibition curve with a large enough effect; note: % is set by controls: 0 for no effect and ±100 for the full control effect). The settings on record: SH-SY5Y GLuc-SERCaMP (Gaussia luciferase released on ER calcium loss) secretion, thapsigargin, luminescence; series mostly up to 38.4 µM. The method, boiled down:
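GLuc-SERCaMP-expressing SH-SY5Y cells, pretreated 16 h with compound, are challenged with thapsigargin to empty ER calcium stores; after 4 h, coelenterazine is added directly to the medium and luminescence is imaged.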
For orientation: In qHTS, concentration-response curves come from the screen itself.

Setting [11] is: measured here: cell count channel max response.
The mark [12] stands for this setting: measured here: lipid channel max response.

The structures appear in SMILES notation. Inconclusive results are not listed. Active and inactive are the calls of the source. Unless noted, calls come from the whole dose curve; as a rule, active = well fitted curve in either direction with a large enough effect (not every such curve was filed as active); inconclusive = small, poorly fitted or top-dose-only effect, or another doubt; inactive = flat fitted curve, though single readings scatter.

Chain of Cytochrome P450 1A2 (Homo sapiens) (P05177 whole entry, looked up): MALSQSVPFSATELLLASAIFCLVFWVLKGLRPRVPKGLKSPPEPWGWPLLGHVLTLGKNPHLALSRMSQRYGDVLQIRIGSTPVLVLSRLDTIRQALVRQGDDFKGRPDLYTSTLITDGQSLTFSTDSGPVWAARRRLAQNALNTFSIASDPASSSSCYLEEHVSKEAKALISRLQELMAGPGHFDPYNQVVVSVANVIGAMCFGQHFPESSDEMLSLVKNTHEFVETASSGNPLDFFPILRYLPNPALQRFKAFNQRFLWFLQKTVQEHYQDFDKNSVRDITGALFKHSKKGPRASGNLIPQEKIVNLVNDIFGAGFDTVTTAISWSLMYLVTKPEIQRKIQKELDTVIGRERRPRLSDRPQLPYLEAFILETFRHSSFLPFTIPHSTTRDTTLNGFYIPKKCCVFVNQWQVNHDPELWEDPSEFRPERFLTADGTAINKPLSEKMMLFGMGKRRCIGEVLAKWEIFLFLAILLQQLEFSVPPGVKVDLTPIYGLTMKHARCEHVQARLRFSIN
Chain of Lysosomal acid glucosylceramidase (Homo sapiens) (P04062 whole entry, looked up): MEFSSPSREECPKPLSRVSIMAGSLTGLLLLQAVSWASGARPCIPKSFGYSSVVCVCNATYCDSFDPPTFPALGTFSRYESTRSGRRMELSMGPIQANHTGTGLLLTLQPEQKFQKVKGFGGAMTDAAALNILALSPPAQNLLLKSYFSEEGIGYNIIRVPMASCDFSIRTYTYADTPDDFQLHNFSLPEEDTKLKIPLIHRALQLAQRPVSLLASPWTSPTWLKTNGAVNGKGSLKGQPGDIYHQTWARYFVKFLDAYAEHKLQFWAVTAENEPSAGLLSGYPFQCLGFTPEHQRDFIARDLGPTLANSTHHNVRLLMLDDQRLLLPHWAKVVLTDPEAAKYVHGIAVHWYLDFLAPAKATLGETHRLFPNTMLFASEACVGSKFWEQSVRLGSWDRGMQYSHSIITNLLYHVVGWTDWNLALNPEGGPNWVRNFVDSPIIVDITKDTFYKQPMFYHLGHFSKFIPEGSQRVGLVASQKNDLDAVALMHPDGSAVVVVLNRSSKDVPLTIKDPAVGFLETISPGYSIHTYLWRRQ
Chain of 3',5'-cyclic-AMP phosphodiesterase 4B (Homo sapiens) (Q07343 whole entry, looked up): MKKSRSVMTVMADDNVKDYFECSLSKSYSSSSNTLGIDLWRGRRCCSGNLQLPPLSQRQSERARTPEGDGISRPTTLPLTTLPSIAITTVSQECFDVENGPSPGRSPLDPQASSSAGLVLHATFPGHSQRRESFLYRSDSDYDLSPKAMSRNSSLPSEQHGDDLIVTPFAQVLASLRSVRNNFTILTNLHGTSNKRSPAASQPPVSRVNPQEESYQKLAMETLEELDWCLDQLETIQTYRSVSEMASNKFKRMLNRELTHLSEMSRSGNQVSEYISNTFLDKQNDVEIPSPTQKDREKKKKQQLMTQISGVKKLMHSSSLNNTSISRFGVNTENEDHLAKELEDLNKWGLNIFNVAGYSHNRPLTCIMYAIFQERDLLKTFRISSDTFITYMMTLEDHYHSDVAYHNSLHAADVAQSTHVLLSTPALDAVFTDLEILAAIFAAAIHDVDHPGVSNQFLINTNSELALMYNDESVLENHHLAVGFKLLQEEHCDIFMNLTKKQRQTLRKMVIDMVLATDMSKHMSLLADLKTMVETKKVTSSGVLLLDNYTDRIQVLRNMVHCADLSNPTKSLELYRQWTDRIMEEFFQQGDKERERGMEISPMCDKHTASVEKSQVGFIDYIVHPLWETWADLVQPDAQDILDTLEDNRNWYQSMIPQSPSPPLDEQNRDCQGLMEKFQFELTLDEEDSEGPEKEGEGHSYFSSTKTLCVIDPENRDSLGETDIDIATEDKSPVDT
Chain of Glucocorticoid receptor (Homo sapiens) (P04150 whole entry, looked up, the tested form may be a part): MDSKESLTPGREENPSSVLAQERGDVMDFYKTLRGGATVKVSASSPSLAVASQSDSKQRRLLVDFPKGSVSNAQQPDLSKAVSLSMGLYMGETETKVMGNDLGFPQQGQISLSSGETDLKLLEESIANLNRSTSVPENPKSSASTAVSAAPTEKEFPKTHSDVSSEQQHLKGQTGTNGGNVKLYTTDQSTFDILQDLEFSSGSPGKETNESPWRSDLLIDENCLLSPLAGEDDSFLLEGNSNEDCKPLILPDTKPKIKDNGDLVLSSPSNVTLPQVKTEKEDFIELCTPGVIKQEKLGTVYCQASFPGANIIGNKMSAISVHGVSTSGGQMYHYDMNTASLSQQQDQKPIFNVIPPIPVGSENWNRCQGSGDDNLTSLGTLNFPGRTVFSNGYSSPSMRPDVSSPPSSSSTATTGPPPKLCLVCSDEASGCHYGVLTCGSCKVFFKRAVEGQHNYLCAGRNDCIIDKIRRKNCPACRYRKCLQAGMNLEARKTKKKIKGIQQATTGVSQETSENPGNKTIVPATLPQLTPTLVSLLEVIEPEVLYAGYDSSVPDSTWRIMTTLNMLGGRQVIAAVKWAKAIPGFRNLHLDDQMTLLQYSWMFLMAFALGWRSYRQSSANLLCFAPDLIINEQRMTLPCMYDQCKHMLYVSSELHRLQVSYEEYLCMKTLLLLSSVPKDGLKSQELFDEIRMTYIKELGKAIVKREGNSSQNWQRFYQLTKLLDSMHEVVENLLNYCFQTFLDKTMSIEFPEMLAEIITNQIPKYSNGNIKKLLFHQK

In the case of `COc1ccc(NC(=O)N2CC3(CCN(C(=O)c4ccco4)CC3)C2)cc1`, the Potency in [1] is > 11.4 µM (inactive); in assay [6] it was > 46 µM (inactive). Also, the activity change, negative = inhibition is -4.09% (inactive) in [2], 3.69% (inactive) in assay [4] and 5.26% (inactive) in [9]. For the same molecule, the Potency entry in [3], in assay [8] and in assay [10] was “inactive” throughout. Also, the activity, negative = inhibition in assay [5] is -3.56% (inactive). Further, the molecule was classed as inactive in assay [7]. Moreover, the max response turned out to be 0.813% in assay [9] (setting [11]) and 8.8% in assay [9] (setting [12]).

Consider `O=C(c1csnn1)N1CCC2(CC1)CCN(c1ncccn1)CC2`, for which the values for the Potency in [1] and in assay [6] were > 11.4 µM (inactive) and > 46 µM (inactive), respectively. The results for the activity change, negative = inhibition in assay [2], in assay [4] and in assay [9] were -14.3% (inactive), 1.39% (inactive) and 4.97% (inactive), respectively. For the same molecule, the Potency result in assay [3] and in assay [10] was “inactive” throughout. The activity, negative = inhibition in [5] is -5.07% (inactive). For the same molecule, the result in assay [7] was inactive. The max response in assay [9] (setting [11]) is -0.155%; in assay [9] (setting [12]), 6.88%.

Take `O=C(Nc1ccccc1)N1CC2(CCN(C(=O)c3ccncc3)CC2)C1`: the Potency in assay [1] is > 11.4 µM (inactive); in assay [3], 10 µM (active); in assay [6] it was > 46 µM (inactive). Moreover, the activity change, negative = inhibition in assay [2] is 12.1% (inactive); in assay [4], 7.64% (inactive); in assay [9], 3.73% (inactive). In addition, in assay [5], the activity, negative = inhibition was -1.5% (inactive). In addition, the molecule was classed as inactive in assay [7]. In addition, the Potency entry in assay [8] and in [10] was “inactive” in each case. Also, the results for the max response in [9] (setting [11]) and in assay [9] (setting [12]) were -8.48% and -2.29%, respectively.

For the molecule `FC(F)(F)c1cc(CN2CC3(CCNCC3)C2)cc(C(F)(F)F)c1`, the Potency in [1] was > 11.4 µM (inactive); in assay [6], > 46 µM (inactive). For the same molecule, the activity change, negative = inhibition in assay [2] was -6.77% (inactive); in assay [4] it was 10.6% (inactive); in [9] it was -2.16% (inactive). Besides, the Potency entry in assay [3], in assay [8] and in assay [10] was “inactive” throughout. The activity, negative = inhibition in assay [5] is 3.31% (inactive). In assay [7], the result was inactive. The max response is -18% in [9] (setting [11]) and -13.5% in [9] (setting [12]).

As for `COCC(=O)N1CCC2(CC1)CCN(C(=O)Nc1ccc(OC)cc1)CC2`, the Potency in [1] was > 11.4 µM (inactive); in assay [6] it was > 46 µM (inactive). The figures for the activity change, negative = inhibition in [2], in [4] and in [9] were -6.71% (inactive), 6.08% (inactive) and 4.36% (inactive), respectively. The Potency result in assay [3], in assay [8] and in [10] was “inactive” in each case. Besides, the activity, negative = inhibition in assay [5] was -0.498% (inactive). Also, the outcome in assay [7] was inactive. For the same molecule, the max response worked out at 13.2% in assay [9] (setting [11]) and 20.1% in assay [9] (setting [12]).

On to `CS(=O)(=O)N1CCC[C@@]2(CCN(C(=O)Nc3ccccc3)C2)C1`, for which the Potency in assay [1] was > 11.4 µM (inactive); in assay [6] it was > 46 µM (inactive). The activity change, negative = inhibition is -1.88% (inactive) in assay [2], 17.3% (inactive) in [4] and 0.904% (inactive) in assay [9]. For the same molecule, the Potency entry in assay [3] and in assay [10] was “inactive” in each case. The activity, negative = inhibition in assay [5] is -10.3% (inactive). Further, the call in assay [7] was inactive. Besides, the max response in assay [9] (setting [11]) was 16.4%; in assay [9] (setting [12]) it was 17.6%.

On to `O=C(Nc1cccc(F)c1)N1CCC2(CC1)CCN(C(=O)c1cnccn1)CC2`, for which the Potency in [1] is > 11.4 µM (inactive); in assay [6], > 46 µM (inactive). In addition, the values for the activity change, negative = inhibition in [2], in assay [4] and in assay [9] were -10.4% (inactive), 20.5% (inactive) and 3.08% (inactive), respectively. For the same molecule, the Potency entry in [3], in [8] and in assay [10] was “inactive” each time. For the same molecule, the activity, negative = inhibition in assay [5] was -10.8% (inactive). Further, the result in assay [7] was inactive. Moreover, the figures for the max response in [9] (setting [11]) and in [9] (setting [12]) were 11.7% and 15.9%, respectively.
